Shown are actives, neighbours in structure and some others; about 7.3% of the full set was active somewhere.
SMN2 splice enh: qHTS Assay for Enhancers of SMN2 Splice Variant Expression | HEK293 SMN2-luciferase splicing reporter, luminescence, 30-36 h | Potency, µM (top dose mostly 46.1 µM), most hits filed as activators | hit rate 2.8% among 210,000; further: nearly all actives have a fitted effect of over 55% in size
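HEK293 cells carry an SMN2 minigene-luciferase reporter in which exon 7 inclusion puts luciferase in frame. Cells were seeded at 2000 cells/well, attached for 10-12 hours, then exposed to compounds for 30-36 hours at 37C before ONE-Glo luminescence.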
Rab9 promoter act: qHTS Assay for Rab9 Promoter Activators | hit rate 2.8% among 320,000 | Potency, µM (doses to about 9.22 µM), actives largely listed as activators | Huh7 Rab9 promoter-luciferase reporter, luminescence, 24 h; further: nearly all actives have a fitted effect of over 60% in size
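Rab9 promoter-driven luciferase in stably transfected Huh7 cells; 1500 cells/well rested 2 h, exposed to compound in DMSO for 24 h at 37 °C, 5% CO2. Luminescence read 10 min after adding luciferase reagent at ambient temperature.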
FLuc counter: qHTS profiling assay for firefly luciferase inhibitor/activator using purifed enzyme and Km concentrations of substrates (counterscreen for miR-21 project) | Potency, µM (highest dose often 57.5 µM), hits mostly inhibitors | purified FLuc, Km substrates, luminescence inhibition | hit rate 6.9% among 360,000 | Luciferin 4-monooxygenase (Photinus pyralis), P08659 | AID 588342, 2011; further: nearly all actives have a fitted effect of over 55% in size
Target sequence (P08659 whole entry, looked up): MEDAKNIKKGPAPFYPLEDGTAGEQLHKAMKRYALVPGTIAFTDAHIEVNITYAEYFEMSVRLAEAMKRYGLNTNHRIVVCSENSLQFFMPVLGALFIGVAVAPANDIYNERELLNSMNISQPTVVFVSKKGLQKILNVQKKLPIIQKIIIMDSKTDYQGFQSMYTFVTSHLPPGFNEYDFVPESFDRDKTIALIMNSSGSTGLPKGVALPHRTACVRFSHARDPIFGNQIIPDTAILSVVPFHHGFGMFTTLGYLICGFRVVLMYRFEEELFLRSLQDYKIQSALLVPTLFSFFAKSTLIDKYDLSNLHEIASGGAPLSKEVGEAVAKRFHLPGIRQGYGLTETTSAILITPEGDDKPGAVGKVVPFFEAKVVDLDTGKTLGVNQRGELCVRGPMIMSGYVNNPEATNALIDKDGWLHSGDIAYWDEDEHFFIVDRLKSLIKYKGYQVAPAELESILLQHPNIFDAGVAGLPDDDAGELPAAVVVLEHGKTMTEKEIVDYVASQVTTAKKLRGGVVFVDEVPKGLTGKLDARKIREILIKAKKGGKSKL
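Purified P. pyralis luciferase, 10 nM final, with Km-level 10 uM D-luciferin and 10 uM ATP in 50 mM Tris acetate pH 7.5, 10 mM Mg acetate, 0.01% Tween-20, 0.05% BSA; 6-point qHTS titration about 60 µM downward; luminescence read.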
ELG1 genotoxic: qHTS screen for small molecules that induce genotoxicity in human embryonic kidney (HEK293T) cells expressing luciferase-tagged ELG1; HEK293T ELG1-luciferase reporter, luminescence, 16 h; Potency, µM (titrated, usually from 46 µM), actives largely listed as activators; hit rate 1.3% among 330,000; AID 504466, 2011; further: nearly all actives have a fitted effect of over 60% in size
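HEK293T cells expressing luciferase-tagged ELG1 were treated with compound or DMSO for 16 hr at 37°C. Luciferase activity was then read after 30 min with ONE-Glo at room temperature; rising signal flags genetic stress.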
NPC1 promoter act: qHTS Assay for NPC1 Promoter Activators | Huh7 NPC1 promoter luciferase reporter, 24 h | Potency, µM (top dose mostly 9.22 µM), actives largely listed as activators | hit rate 2.4% among 320,000 | AID 485313, 2010; further: nearly all actives have a fitted effect of over 60% in size
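NPC1 promoter–luciferase Huh7 cells; 24 h compound; luminescence.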
uPA generation: qHTS for Inhibitors of Cell Surface uPA Generation | hit rate 0.31% among 330,000 | Potency, µM (titrated, usually from 38.3 µM), usual class: inhibitors | cell surface uPA generation assay, qHTS; active means well fitted inhibition curve with a large enough effect; inconclusive means small, poorly fitted or top-dose-only effect; inactive means no such curve, though single readings can be large or run the other way; tested in mouse RAW 264.7 cells; further: nearly all actives have a fitted effect of over 55% in size
A number is an active result; [ ] = dose if it differs, or a comment. Unless noted, the call rests on the fitted dose curve; in most records, active means well fitted curve in the direction sought with a large enough effect; inconclusive means small, poorly fitted or top-dose-only effect, or another doubt; inactive means no such curve, though single readings can be large; an effect the other way counts as inactive or inconclusive.

For CCOC(=O)c1c(C)[nH]c(C(=O)Nc2ccc(NC(C)=O)cc2)c1C the results were SMN2 splice enh inactive, Rab9 promoter act inactive, FLuc counter inactive, ELG1 genotoxic inactive, NPC1 promoter act inactive and uPA generation inactive.
O=C(Nc1ccncc1)Nc1cccc(Cl)c1 was read as Rab9 promoter act inactive, FLuc counter inconclusive, ELG1 genotoxic inactive, NPC1 promoter act inactive and uPA generation inactive.
`O=C(CC(SCCO)c1ccc(F)cc1)c1ccco1` (centres undefined) gave SMN2 splice enh inactive, Rab9 promoter act inactive, FLuc counter inconclusive, ELG1 genotoxic inactive, NPC1 promoter act inactive and uPA generation inactive.
C/C=C\C=C/C(=O)Nc1cccc(C2=NOC3(C2)C[C@@H](C(N)=O)N(C(=O)c2ccc(Cl)cc2)C3)c1 (some centres undefined) was read as Rab9 promoter act inactive, FLuc counter 15.1µM, ELG1 genotoxic inactive, NPC1 promoter act inactive and uPA generation inactive.
NC(=O)C1CCN(C(=O)COc2ccc3ccccc3c2Br)CC1 was read as Rab9 promoter act inactive, FLuc counter inactive, ELG1 genotoxic inactive, NPC1 promoter act inactive and uPA generation inactive.
For Brc1ccc(C2=Nc3cccc4cccc(c34)N2)o1 the results were SMN2 splice enh inactive, Rab9 promoter act inactive, FLuc counter 12µM, ELG1 genotoxic inactive, NPC1 promoter act inactive and uPA generation inactive.
Screening COc1ccc(Nc2cc(C(=O)NCc3ccccn3)c3ccccc3n2)c(OC)c1 returned SMN2 splice enh inactive, Rab9 promoter act inconclusive, FLuc counter 10.7µM, ELG1 genotoxic inactive and NPC1 promoter act inactive.
`COCCN1C(=O)C(=O)/C(=C(/O)c2ccc(C)cc2)C1c1ccccn1` (centres undefined) gave Rab9 promoter act inactive, FLuc counter inactive, ELG1 genotoxic inactive, NPC1 promoter act inactive and uPA generation inactive.
Cc1cc(C)c2nc3sc(C(=O)N4CCOCC4)c(N)c3cc2c1 was read as Rab9 promoter act inconclusive, FLuc counter 0.21µM, ELG1 genotoxic 1.5µM, NPC1 promoter act 2.2µM and uPA generation inactive.
For c1ccc(CCN2CCN(c3ncnc4c3cnn4-c3ccccc3)CC2)cc1 the results were SMN2 splice enh inactive, Rab9 promoter act inactive, FLuc counter inactive, ELG1 genotoxic inactive, NPC1 promoter act inactive and uPA generation inactive.
Cc1ccc2nc(/C(C#N)=C/c3ccc(-c4ccccc4C(=O)O)o3)[nH]c2c1 was read as Rab9 promoter act inactive, FLuc counter 4.26µM, ELG1 genotoxic inactive, NPC1 promoter act inactive and uPA generation inactive.
CCOc1ccc(S(=O)(=O)N2CCN(C(=O)c3ccc(C)c(S(=O)(=O)N4CCOCC4)c3)CC2)cc1 was read as ELG1 genotoxic inactive and uPA generation inactive.
`COn1c(-c2ccc(Cl)cc2)nc2ccc(Cl)cc21` gave SMN2 splice enh inactive, Rab9 promoter act inconclusive, FLuc counter 9.53µM, ELG1 genotoxic inactive, NPC1 promoter act inactive and uPA generation inactive.
Screening CCCOc1ccc(CSc2ncn[nH]2)cc1 returned SMN2 splice enh inconclusive, Rab9 promoter act inactive, FLuc counter 11µM, ELG1 genotoxic inconclusive, NPC1 promoter act inactive and uPA generation inactive.
For O=C(CC1C(=O)NCCN1Cc1cccc(C(F)(F)F)c1)NCCc1cnccn1 (centres undefined) the results were Rab9 promoter act inactive, FLuc counter inactive, ELG1 genotoxic inactive, NPC1 promoter act inactive and uPA generation inactive.
Screening O=C1NC(=O)/C(=C\c2ccc(OCc3cnc(Cl)s3)cc2)S1 returned SMN2 splice enh inactive, Rab9 promoter act inactive, FLuc counter inconclusive, ELG1 genotoxic inactive, NPC1 promoter act inactive and uPA generation inactive.
For COc1ccc(NC(=O)c2cc(-c3ccccc3OC)on2)cc1 the results were SMN2 splice enh inconclusive, Rab9 promoter act inactive, FLuc counter 9.5µM, ELG1 genotoxic inconclusive and NPC1 promoter act inactive.
For O=C(NNC1=NS(=O)(=O)c2ccccc21)c1ccccc1 the results were Rab9 promoter act inactive, FLuc counter 4.8µM, ELG1 genotoxic inactive, NPC1 promoter act inactive and uPA generation inactive.
`N#C/C(=C\c1c[nH]c2ccccc12)C(=O)NC1CCCC1` gave Rab9 promoter act inactive, FLuc counter 15µM, ELG1 genotoxic inactive, NPC1 promoter act inactive and uPA generation inactive.
For COc1ccc(-c2nc(SCC(=O)NC3CCCCC3)n[nH]2)cc1 the results were Rab9 promoter act inactive, FLuc counter 15µM, ELG1 genotoxic inactive, NPC1 promoter act inactive and uPA generation inactive.
For CCNC(=O)COC(=O)c1cc(-c2ccc(OC)cc2)nc2ccccc12 the results were SMN2 splice enh inactive, Rab9 promoter act inactive, FLuc counter 5.36µM, ELG1 genotoxic inactive, NPC1 promoter act inactive and uPA generation inconclusive.
`C=CCC(Nc1ccc(OC)cc1)(C(=O)OCC)c1ccccc1` (centres undefined) gave SMN2 splice enh inactive.
`O=c1oc2ccccc2cc1-c1nc(-c2cccs2)no1` gave FLuc counter 0.6µM.
COc1ccccc1NC(=O)c1cccc(S(=O)(=O)N2CCCCCC2)c1 was read as SMN2 splice enh inactive and FLuc counter inactive.
O=C(O)C(Cc1ccccc1)N1C(=O)c2cccc3cccc(c23)C1=O (centres undefined) was read as Rab9 promoter act inactive, FLuc counter inactive, ELG1 genotoxic inactive, NPC1 promoter act inactive and uPA generation inactive.
Clc1cccc(Cl)c1CSc1nnc(-c2ccncc2)s1 was read as Rab9 promoter act inactive, FLuc counter 15.1µM, ELG1 genotoxic inactive, NPC1 promoter act inactive and uPA generation inactive.
For CC(C)(C)c1nc2scc(-c3cccs3)c2c(=O)o1 the results were Rab9 promoter act inactive, FLuc counter 13µM, ELG1 genotoxic inactive, NPC1 promoter act inactive and uPA generation inactive.
Screening O=C(c1ccc2c(c1)N(Cc1cccc(Cl)c1)C(=O)c1ccccc1S2=O)N1CCN(c2cccc(C(F)(F)F)c2)CC1 (centres undefined) returned FLuc counter inactive.
Screening COc1cc2c(C#N)c(N3CCCCC3)nc(N)c2c(N)n1 returned SMN2 splice enh inactive, Rab9 promoter act inactive, FLuc counter 4.8µM, ELG1 genotoxic inconclusive, NPC1 promoter act inactive and uPA generation inactive.
Screening O=C(NCC(c1ccco1)S(=O)(=O)c1ccc(Cl)cc1)c1ccc(C(F)(F)F)cc1 (centres undefined) returned FLuc counter inactive.
For O=C(Nc1cccc(NC(=O)c2ccco2)c1)c1ccccc1 the results were Rab9 promoter act inactive, FLuc counter inconclusive, ELG1 genotoxic inactive, NPC1 promoter act inactive and uPA generation inactive.
Screening Cc1cccc(C(=O)Nc2sc(C)c(-c3ccccc3)c2C#N)c1 returned SMN2 splice enh inconclusive, Rab9 promoter act 1.6µM, FLuc counter 4.3µM, ELG1 genotoxic inconclusive, NPC1 promoter act 2.8µM and uPA generation inactive.
For Cc1ccc(-n2c(C)cc(/C=C3/SC(=O)N(CC(=O)N4CCOCC4)C3=O)c2C)nc1 the results were Rab9 promoter act inconclusive, FLuc counter 1.5µM, ELG1 genotoxic inconclusive, NPC1 promoter act inconclusive and uPA generation inactive.

High-throughput results deposited in PubChem BioAssay by National Center for Advancing Translational Sciences (NCATS).
